Test results taken from PubChem BioAssay AID1159580 (chemical genetic matrix, 2015).
In all, about 5,500 compounds went through this assay and about 2,000 (36%) were called active. Inconclusive results (about 18%) are left out. Cut-off read from the data, not from the text of the source: active = normalized growth mostly below about 0.91 (no sharp cut-off); inconclusive = no clear call, values can overlap the other calls; inactive = mostly above about 0.92. Some of the results follow.

Experiment: chemical genetic growth profiling, strain panel (AID 1159580);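 note: tested at 20 µM; growth read once vehicle control cultures reached saturation at 30 °C; 1 = growth at the plate median or of vehicle wells; lower values mean less growth of the strain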
Conditions: growth OD

Measured: normalized growth

CCN(CCO)CCCC(C)Nc1ccnc2cc(Cl)ccc12 (configuration not stated)
inactive: S. cerevisiae deletion strains, locus YJR075W, strain HOC1, active compounds read low 1.01 | S. cerevisiae deletion strains, locus YKL009W, strain mrt4, active compounds read low 1.03 | S. cerevisiae deletion strains, locus YKL068W, active compounds read low 0.998 | S. cerevisiae deletion strains, locus YKL085W, strain MDH1 (second series), active compounds read low 1 | S. cerevisiae deletion strains, locus YKL085W, strain MDH1, active compounds read low 1 | S. cerevisiae deletion strains, locus YKL160W, strain elf1, active compounds read low 0.995 | S. cerevisiae deletion strains, locus YKL190W, strain CNB1, active compounds read low 1.02 | S. cerevisiae deletion strains, locus YKR001C, strain vps1, active compounds read low 1.03 | S. cerevisiae deletion strains, locus YKR026C, strain gcn3, active compounds read low 1 | S. cerevisiae deletion strains, locus YKR091W, strain srl3, active compounds read low 1 | S. cerevisiae deletion strains, locus YLL001W, strain dnm1, active compounds read low 0.988 | S. cerevisiae deletion strains, locus YLL026W, active compounds read low 1.01 | S. cerevisiae deletion strains, locus YLL041C, strain sdh2, active compounds read low 1.01 | S. cerevisiae deletion strains, locus YLR027C, strain aat2, active compounds read low 1 | S. cerevisiae deletion strains, locus YLR039C, strain RIC1, active compounds read low 1.04 | S. cerevisiae deletion strains, locus YLR058C, strain SHM2, active compounds read low 1.01 | S. cerevisiae deletion strains, locus YLR102C, strain apc9, active compounds read low 1.01 | S. cerevisiae deletion strains, locus YLR113W, strain HOG1, active compounds read low 1.03 | S. cerevisiae deletion strains, locus YLR221C, strain rsa3, active compounds read low 0.996 | S. cerevisiae deletion strains, locus YLR258W, strain gsy2, active compounds read low 0.999 | S. cerevisiae deletion strains, locus YLR262C, strain YPT6 (second series), active compounds read low 0.989 | S. cerevisiae deletion strains, locus YLR262C, strain YPT6, active compounds read low 1.06 | S. cerevisiae deletion strains, locus YLR268W, strain sec22, active compounds read low 1.02 | S. cerevisiae deletion strains, locus YLR320W, strain mms22, active compounds read low 0.997 | S. cerevisiae deletion strains, locus YLR330W, strain CHS5, active compounds read low 1.01 | S. cerevisiae deletion strains, locus YLR342W, strain FKS1 (second series), active compounds read low 1.02 | S. cerevisiae deletion strains, locus YLR342W, strain FKS1, active compounds read low 0.997 | S. cerevisiae deletion strains, locus YLR357W, strain rsc2, active compounds read low 1.02 | S. cerevisiae deletion strains, locus YLR370C, strain arc18, active compounds read low 1 | S. cerevisiae deletion strains, locus YLR371W, strain rom2, active compounds read low 1 | S. cerevisiae deletion strains, locus YLR384C, strain iki3, active compounds read low 1 | S. cerevisiae deletion strains, locus YLR418C, strain cdc73, active compounds read low 1.04 | S. cerevisiae deletion strains, locus YML016C, strain PPZ1, active compounds read low 1 | S. cerevisiae deletion strains, locus YML032C, strain rad52, active compounds read low 1.05 | S. cerevisiae deletion strains, locus YML120C, strain ndi1, active compounds read low 0.999 | S. cerevisiae deletion strains, locus YML124C, strain tub3, active compounds read low 1.01 | S. cerevisiae deletion strains, locus YMR058W, strain fet3, active compounds read low 1 | S. cerevisiae deletion strains, locus YMR078C, strain ctf18, active compounds read low 1.03 | S. cerevisiae deletion strains, locus YMR125W, strain sto1, active compounds read low 1 | S. cerevisiae deletion strains, locus YMR129W, active compounds read low 1 | S. cerevisiae deletion strains, locus YMR205C, strain PFK2, active compounds read low 0.986 | S. cerevisiae deletion strains, locus YMR223W, strain ubp8, active compounds read low 1.02 | S. cerevisiae deletion strains, locus YMR231W, strain pep5, active compounds read low 0.987 | S. cerevisiae deletion strains, locus YMR263W, strain SAP30, active compounds read low 1.01 | S. cerevisiae deletion strains, locus YMR307W, strain GAS1, active compounds read low 1.11 | S. cerevisiae deletion strains, locus YNL067W, strain RPL9B, active compounds read low 1.01 | S. cerevisiae deletion strains, locus YNL071W, strain lat1, active compounds read low 1 | S. cerevisiae deletion strains, locus YNL128W, strain TEP1, active compounds read low 1.02 | S. cerevisiae deletion strains, locus YNL153C, strain GIM3, active compounds read low 1 | S. cerevisiae deletion strains, locus YNL183C, strain NPR1, active compounds read low 0.952 | S. cerevisiae deletion strains, locus YNL209W, strain ssb2, active compounds read low 1 | S. cerevisiae deletion strains, locus YNL233W, strain BNI4, active compounds read low 1.01 | S. cerevisiae deletion strains, locus YNL248C, strain rpa49, active compounds read low 1 | S. cerevisiae deletion strains, locus YNL250W, strain rad50, active compounds read low 1.03 | S. cerevisiae deletion strains, locus YNL271C, strain bni1, active compounds read low 1.01 | S. cerevisiae deletion strains, locus YNL298W, strain CLA4, active compounds read low 1.02 | S. cerevisiae deletion strains, locus YNL307C, strain MCK1, active compounds read low 1.01 | S. cerevisiae deletion strains, locus YNL322C, strain KRE1 (second series), active compounds read low 1 | S. cerevisiae deletion strains, locus YNL322C, strain KRE1, active compounds read low 1.01 | S. cerevisiae deletion strains, locus YNR049C, strain mso1, active compounds read low 0.999 | S. cerevisiae deletion strains, locus YNR052C, strain pop2, active compounds read low 1.02 | S. cerevisiae deletion strains, locus YOL006C, strain TOP1, active compounds read low 1.01 | S. cerevisiae deletion strains, locus YOL012C, strain htz1 0.994 | S. cerevisiae deletion strains, locus YOL147C, strain pex11, active compounds read low 1.02 | S. cerevisiae deletion strains, locus YOR001W, strain rrp6, active compounds read low 1 | S. cerevisiae deletion strains, locus YOR061W, strain CKA2, active compounds read low 1.01 | S. cerevisiae deletion strains, locus YOR069W, strain VPS5, active compounds read low 1.01 | S. cerevisiae deletion strains, locus YOR070C, strain gyp1, active compounds read low 0.995 | S. cerevisiae deletion strains, locus YOR080W, strain dia2, active compounds read low 0.997 | S. cerevisiae deletion strains, locus YOR083W, strain WHI5, active compounds read low 0.996 | S. cerevisiae deletion strains, locus YOR106W, strain vam3, active compounds read low 1.01 | S. cerevisiae deletion strains, locus YOR136W, strain idh2, active compounds read low 1.03 | S. cerevisiae deletion strains, locus YOR144C, strain elg1, active compounds read low 1.02 | S. cerevisiae deletion strains, locus YOR184W, strain ser1, active compounds read low 1.03 | S. cerevisiae deletion strains, locus YOR231W, strain MKK1, active compounds read low 1.02 | S. cerevisiae deletion strains, locus YOR265W, strain rbl2, active compounds read low 1.04 | S. cerevisiae deletion strains, locus YOR270C, strain vph1, active compounds read low 1.03 | S. cerevisiae deletion strains, locus YOR290C, strain snf2, active compounds read low 1.03 | S. cerevisiae deletion strains, locus YOR316C, strain cot1, active compounds read low 1.01 | S. cerevisiae deletion strains, locus YPL051W, strain arl3, active compounds read low 0.995 | S. cerevisiae deletion strains, locus YPL055C, strain LGE1, active compounds read low 1.04 | S. cerevisiae deletion strains, locus YPL078C, strain atp4, active compounds read low 1.01 | S. cerevisiae deletion strains, locus YPL106C, strain sse1, active compounds read low 0.991 | S. cerevisiae deletion strains, locus YPL240C, strain hsp82, active compounds read low 1 | S. cerevisiae deletion strains, locus YPL241C, strain CIN2, active compounds read low 1.01 | S. cerevisiae deletion strains, locus YPL256C, strain CLN2, active compounds read low 0.966 | S. cerevisiae deletion strains, locus YPR119W, strain clb2, active compounds read low 1.01 | S. cerevisiae deletion strains, locus YPR141C, strain kar3, active compounds read low 1.02 | S. cerevisiae deletion strains, locus YPR163C, strain tif3, active compounds read low 1.01 | S. cerevisiae deletion strains, locus YPR167C, strain met16, active compounds read low 1.01 | S. cerevisiae deletion strains, strain wtn01, active compounds read low 1.01 | S. cerevisiae strains, strain wild type, active compounds read low 1.02
